The target in assay [1] is Retinoic acid receptor RXR-alpha (Homo sapiens) (UniProt P19793). The assay can be described thus: qHTS assay to identify small molecule agonists of the RXR signaling pathway (AID 1159527; calls by dose curve; note: nearly all actives have a fitted effect of over 35% in size; note: potency is the fitted concentration of half-maximal effect). The gist of the method: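 qHTS of the Tox21 10K library in GeneBLAzer RXR-alpha HEK 293T cells carrying a beta-lactamase reporter […]; 16 hr treatment, 9-cis retinoic acid as agonist control, FRET read-out.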
Retinoic acid receptor RXR-alpha (Homo sapiens), sequence (P19793 whole entry, looked up): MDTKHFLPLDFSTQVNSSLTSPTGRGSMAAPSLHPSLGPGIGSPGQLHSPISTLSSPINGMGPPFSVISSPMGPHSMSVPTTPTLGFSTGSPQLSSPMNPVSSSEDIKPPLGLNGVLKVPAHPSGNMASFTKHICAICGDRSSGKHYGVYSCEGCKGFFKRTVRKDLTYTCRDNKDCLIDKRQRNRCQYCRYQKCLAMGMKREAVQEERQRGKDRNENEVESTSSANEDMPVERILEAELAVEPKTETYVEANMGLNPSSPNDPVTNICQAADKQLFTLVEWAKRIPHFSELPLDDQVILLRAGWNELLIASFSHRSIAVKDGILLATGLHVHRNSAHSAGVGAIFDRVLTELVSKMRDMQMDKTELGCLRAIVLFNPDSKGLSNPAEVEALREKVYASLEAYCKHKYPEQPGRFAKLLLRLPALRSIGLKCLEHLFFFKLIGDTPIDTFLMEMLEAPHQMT
A general note: In qHTS, concentration-response curves come from the screen itself.

A short description of assay [2]: qHTS RealTime-Glo MT Cell Viability Assay in HepG2 cells - 40 hour (AID 1224870). Note: nearly all actives have a fitted effect of over 50% in size. Note: potency is the fitted concentration of half-maximal effect. The gist of the method: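 HepG2 cells (600/well) mixed with RealTime-Glo MT reagent, settled 5 h at 37 C/5% CO2 before compound addition. Nonlytic NanoLuc luminescence from viable-cell prosubstrate reduction read repeatedly during 40 h treatment at 37 C.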
Assay [3] is described as follows: qHTS RealTime-Glo MT Cell Viability Assay in HEK293 cells - 40 hour (AID 1224874). Note: nearly all actives have a fitted effect of over 50% in size. Note: potency is the fitted concentration of half-maximal effect. The conditions noted are these: RealTime-Glo luminescence; max response: stronger effect = lower value. The gist of the method: (§1)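 Real-time viability in HEK293: signal arises when living cells convert a prosubstrate for NanoLuc in the medium, so luminescence tracks viable cell number. Compound (23 nL, DMSO) added 5 h post-seeding; kinetic reads at 0–40 h, 37 C.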

Assay [4] in a line: qHTS RealTime-Glo MT Cell Viability Assay in HepG2 cells - 32 hour (AID 1224877). Note: nearly all actives have a fitted effect of over 55% in size. Note: potency is the fitted concentration of half-maximal effect. An outline of the steps:
(§2)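 Viability was tracked continuously by NanoLuc luminescence from prosubstrate reduced by living HepG2 cells, at successive time points over 40 h of compound exposure. Cells with reagent were preincubated 5 h at 37 °C before compound addition.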

A short description of assay [5]: qHTS RealTime-Glo MT Cell Viability Assay in HEK293 cells - 0 hour (AID 1224880). Note: top concentration of the series differs between compounds; nearly all actives have a fitted effect of over 45% in size. The gist of the method: as §1
A short description of assay [6]: A CellTox Green Cytotoxicity Assay to monitor cytotoxicity in HEK293 cells - 16 hour (AID 1224888). Note: nearly all actives have a fitted effect of over 35% in size. Note: potency is the fitted concentration of half-maximal effect. An outline of the steps:
(§3)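 Cells (HEK293, 600/well) and dye reagent are dispensed together. After 5 h at 37 C, 23 nL compound is pinned in. Plates stay at 37 C for 40 h with fluorescence read at 0h, 8h, 16h, 24h, 32h and 40h.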

The nature of assay [7]: qHTS RealTime-Glo MT Cell Viability Assay in HepG2 cells - 0 hour (AID 1224889). Note: nearly all actives have a fitted effect of over 50% in size. The gist of the method:
as §2

A short description of assay [8]: A CellTox Green Cytotoxicity Assay to monitor cytotoxicity in HepG2 cells - 8 hour (AID 1224890). Note: nearly all actives have a fitted effect of over 45% in size. Note: potency is the fitted concentration of half-maximal effect. An outline of the steps:
(§4)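 Cells and non-lytic dye reagent are dispensed together (600 HepG2 cells/well) and incubated 5 h before DMSO compound transfer. Kinetic fluorescence is then recorded in the same wells during 40 h at 37 C.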

Assay [9] in a line: qHTS assay to identify small molecule antagonists of the estrogen receptor alpha (ER-alpha) signaling pathway using the BG1 cell line in the presence of 0.1 nM 17-beta-estradiol - cell viability counter screen (AID 1259241). Note: nearly all actives have a fitted effect of over 40% in size. Note: potency is the fitted concentration of half-maximal effect. The gist of the method: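 The cell line endogenously expresses full-length ER-alpha and carries four EREs driving luciferase. Cells are cultured 5 days hormone-free, treated 22 hr with compounds and 0.1 nM estradiol, then viability is read by fluorescence.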

A short description of assay [10]: qHTS assay to identify small molecule antagonists of the androgen receptor (AR) signaling pathway using the MDA cell line in the presence of 0.5 nM R1881 - cell viability counter screen (AID 1259242). Note: nearly all actives have a fitted effect of over 45% in size. The gist of the method:
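Steps: plate MDA-kb2 cells, rest 5 hr at 37C without CO2; pin in compounds in DMSO; add R1881 to 0.5 nM final; incubate 16 hr; add CellTiter-Fluor, 30 min; read fluorescence.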

The nature of assay [11]: qHTS assay to identify small molecule HDAC inhibitors - cell viability counter screen (AID 1259365). Note: series mostly up to about 92 µM; nearly all actives have a fitted effect of over 50% in size. The gist of the method:
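Viability readout: CellTiter-Glo luminescence. Wild-type HCT-116 cells, 2hr compound treatment following overnight attachment at 37 C.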

Assay [12] is described as follows: qHTS assay to identify small molecule antagonists of the sonic hedgehog signaling (Shh) pathway (AID 1259369; calls by dose curve; note: nearly all actives have a fitted effect of over 45% in size; note: potency is the fitted concentration of half-maximal effect). An outline of the steps: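 Cells are plated and held 4hr at 37 C, compounds (DMSO) are pinned in, conditioned medium is added to stimulate the pathway, and after 24hr luciferase reagent is added for 30min before luminescence is read.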
Assay [13] in a line: qHTS assay to identify small molecule agonists or antagonists of the thyroid stimulating hormone receptor (TSHR) signaling pathway - wild type cell line counter screen (AID 1259384; calls by dose curve). The gist of the method: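 Wild-type Hek293 cells, 800/well, 18 h at 37C, then compound with Ro20-1724 for 30 min RT. cAMP by HTRF (cAMP-d2/anti-cAMP cryptate), 1 h RT, fluorescence read. 15 concentrations, triplicates.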

The target of assay [14] is Cytochrome P450 2C19 (Homo sapiens) (UniProt P33261). The assay can be described thus: Cytochrome P450 Family 2 Subfamily C Member 19 (CYP2C19) small molecule antagonists: luciferase reporter qHTS assay (AID 1671197). Note: nearly all actives have a fitted effect of over 65% in size. Note: potency is the fitted concentration of half-maximal effect. An outline of the steps: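 Luminescent readout of CYP2C19 activity: luciferin product detected 20 min after adding detection reagent. Before that, compound and enzyme-substrate mix preincubated 10 min at room temperature; NADPH-regenerating system started a 1 h, 37C reaction. Ketoconazole as positive control.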
Cytochrome P450 2C19 (Homo sapiens), sequence (P33261 whole entry, looked up): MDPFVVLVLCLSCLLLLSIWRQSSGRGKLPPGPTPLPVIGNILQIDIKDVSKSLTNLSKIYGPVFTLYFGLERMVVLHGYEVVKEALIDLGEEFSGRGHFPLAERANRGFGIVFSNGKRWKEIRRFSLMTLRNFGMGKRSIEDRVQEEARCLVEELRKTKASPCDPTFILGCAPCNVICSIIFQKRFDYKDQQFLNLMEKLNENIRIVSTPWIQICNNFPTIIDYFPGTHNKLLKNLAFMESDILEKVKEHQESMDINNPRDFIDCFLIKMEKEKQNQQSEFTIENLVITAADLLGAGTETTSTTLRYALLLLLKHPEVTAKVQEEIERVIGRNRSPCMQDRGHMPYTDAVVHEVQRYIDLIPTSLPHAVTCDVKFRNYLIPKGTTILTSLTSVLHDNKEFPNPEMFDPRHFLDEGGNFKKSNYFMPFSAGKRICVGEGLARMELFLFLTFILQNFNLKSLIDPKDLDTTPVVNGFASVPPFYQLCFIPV
In general terms: In a reporter assay the amount or activity of a reporter protein is the signal.

In assay [15] the target is Cytochrome P450 1A2 (Homo sapiens) (UniProt P05177). The assay can be described thus: Cytochrome P450 Family 1 Subfamily A Member 2 (CYP1A2) small molecule antagonists: luciferase reporter qHTS assay (AID 1671199). Note: nearly all actives have a fitted effect of over 50% in size. Note: potency is the fitted concentration of half-maximal effect. The gist of the method:
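Compounds were incubated with CYP1A2 and a luminogenic proluciferin substrate for 10 min at room temperature before the reaction was started with NADPH regeneration solution. After 1 h, detection reagent was added and light output, proportional to CYP activity, was recorded.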

Assay [16] has as its target Voltage-gated inwardly rectifying potassium channel KCNH2 (Homo sapiens) (UniProt Q12809). The assay can be described thus: Human Ether-a-go-go-Related Gene (hERG) channel small molecule antagonists: fluorescence cell-based qHTS assay (AID 1671200). Note: nearly all actives have a fitted effect of over 50% in size. Note: potency is the fitted concentration of half-maximal effect. An outline of the steps: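 Quantitative HTS in hERG-U2OS cells: thallium entry through the channel reports activity, read as continuous 480/540 nm fluorescence over 2 min after stimulus addition.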
On the technique in general: Block of hERG is tested as a sign of cardiac risk.

Assay [17] is described as follows: A CellTox Green Cytotoxicity Assay to monitor cytotoxicity in HEK293 cells - 0 hour (AID 1224869). Note: nearly all actives have a fitted effect of over 50% in size. The gist of the method:
as §3

The nature of assay [18]: A CellTox Green Cytotoxicity Assay to monitor cytotoxicity in HepG2 cells - 16 hour (AID 1224876). Note: nearly all actives have a fitted effect of over 45% in size. Note: potency is the fitted concentration of half-maximal effect. An outline of the steps:
as §4

Assay [19] can be described thus: qHTS assay to identify small molecule agonists of the TGF-beta/Smad signaling pathway (AID 1346859; active = well fitted activation curve with a large enough effect in the signal ratio in the repeat runs, not every such curve was filed as active; the % refers to the signal ratio; note: series mostly up to about 77 µM). The gist of the method: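 Smad-responsive beta-lactamase reporter cells (HEK 293T) received compounds from DMSO stocks after overnight attachment, were incubated 5 hr, then treated 2 hr with FRET substrate before dual-emission fluorescence measurement (405 nm excitation).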

The target of assay [20] is Nuclear receptor subfamily 1 group I member 3 (Homo sapiens) (UniProt Q14994). In words: qHTS assay to identify small molecule antagonists of the constitutive androstane receptor (CAR) signaling pathway (AID 1224838).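 Note: HepG2 cells stably expressing hCAR with CYP2B6 luciferase reporter stimulated by CITCO; nearly all actives have a fitted effect of over 40% in size.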 Note: potency is the fitted concentration of half-maximal effect. An outline of the steps:
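Antagonist mode used CITCO at a final 50 nM to activate CAR in human hepatoma HepG2 cells carrying stable hCAR and a 2.2 kb CYP2B6 promoter-luciferase construct. Compounds were tested at 15 concentrations over 24 h, with luminescence as the end point.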

“And” between values parts separate entries of the source, which are not always exact repeats. Identical values can stand only once. Results filed as inconclusive are left out. The source holds several records for some structures; these can differ, active in one and inactive in another. The source made the active and inactive calls. Unless noted, calls come from the whole dose curve; as a rule, active = well fitted curve in the direction sought with a large enough effect in the repeat runs; inconclusive = weak or mixed curves; inactive = no such curve, though single readings can be large; an effect the other way counts as inactive or inconclusive.
% is set by controls: 0 for no effect and ±100 for the full control effect.

Voltage-gated inwardly rectifying potassium channel KCNH2 (Homo sapiens), sequence (Q12809 whole entry, looked up): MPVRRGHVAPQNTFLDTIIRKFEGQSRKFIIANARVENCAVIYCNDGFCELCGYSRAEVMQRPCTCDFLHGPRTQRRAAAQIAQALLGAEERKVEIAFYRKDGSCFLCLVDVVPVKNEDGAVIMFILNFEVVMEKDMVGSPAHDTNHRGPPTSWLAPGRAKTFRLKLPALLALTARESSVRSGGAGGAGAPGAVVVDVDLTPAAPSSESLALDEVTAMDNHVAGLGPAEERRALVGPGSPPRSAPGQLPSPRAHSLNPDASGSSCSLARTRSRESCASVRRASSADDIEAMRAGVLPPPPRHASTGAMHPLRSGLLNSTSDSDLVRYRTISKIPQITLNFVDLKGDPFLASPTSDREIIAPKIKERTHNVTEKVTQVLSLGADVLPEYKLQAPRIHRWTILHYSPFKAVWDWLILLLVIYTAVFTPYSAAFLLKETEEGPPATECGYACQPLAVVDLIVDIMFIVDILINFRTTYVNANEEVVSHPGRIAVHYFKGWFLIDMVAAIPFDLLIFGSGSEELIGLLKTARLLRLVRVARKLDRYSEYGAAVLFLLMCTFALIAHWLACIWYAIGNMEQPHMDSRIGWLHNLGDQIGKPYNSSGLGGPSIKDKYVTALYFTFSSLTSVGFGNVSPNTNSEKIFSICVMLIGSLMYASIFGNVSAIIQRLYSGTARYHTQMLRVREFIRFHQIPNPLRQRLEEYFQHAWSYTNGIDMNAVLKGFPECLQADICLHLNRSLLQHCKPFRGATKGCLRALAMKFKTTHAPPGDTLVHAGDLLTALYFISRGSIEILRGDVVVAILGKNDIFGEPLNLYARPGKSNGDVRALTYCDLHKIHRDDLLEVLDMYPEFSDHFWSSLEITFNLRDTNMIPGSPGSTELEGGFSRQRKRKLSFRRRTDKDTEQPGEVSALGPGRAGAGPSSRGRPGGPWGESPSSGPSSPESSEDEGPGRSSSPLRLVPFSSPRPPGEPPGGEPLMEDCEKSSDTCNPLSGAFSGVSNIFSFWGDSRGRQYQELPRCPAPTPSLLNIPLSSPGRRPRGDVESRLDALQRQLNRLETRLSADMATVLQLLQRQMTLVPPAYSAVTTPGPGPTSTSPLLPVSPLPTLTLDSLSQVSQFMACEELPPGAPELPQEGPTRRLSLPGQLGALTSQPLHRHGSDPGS
Cytochrome P450 1A2 (Homo sapiens), sequence (P05177 whole entry, looked up): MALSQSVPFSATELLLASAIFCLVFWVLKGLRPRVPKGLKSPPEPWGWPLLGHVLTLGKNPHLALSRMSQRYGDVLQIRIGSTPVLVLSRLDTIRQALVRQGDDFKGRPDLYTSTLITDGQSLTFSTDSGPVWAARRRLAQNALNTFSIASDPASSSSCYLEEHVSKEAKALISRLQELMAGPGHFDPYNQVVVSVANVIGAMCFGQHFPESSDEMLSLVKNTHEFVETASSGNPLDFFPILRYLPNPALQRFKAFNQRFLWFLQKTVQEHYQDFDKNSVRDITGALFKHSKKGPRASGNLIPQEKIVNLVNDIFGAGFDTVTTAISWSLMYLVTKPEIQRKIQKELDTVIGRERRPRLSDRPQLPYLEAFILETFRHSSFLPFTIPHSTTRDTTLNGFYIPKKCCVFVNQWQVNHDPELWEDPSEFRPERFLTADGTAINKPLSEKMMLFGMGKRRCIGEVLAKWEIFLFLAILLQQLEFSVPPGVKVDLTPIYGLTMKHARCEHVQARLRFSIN
Nuclear receptor subfamily 1 group I member 3 (Homo sapiens), sequence (Q14994 whole entry, looked up): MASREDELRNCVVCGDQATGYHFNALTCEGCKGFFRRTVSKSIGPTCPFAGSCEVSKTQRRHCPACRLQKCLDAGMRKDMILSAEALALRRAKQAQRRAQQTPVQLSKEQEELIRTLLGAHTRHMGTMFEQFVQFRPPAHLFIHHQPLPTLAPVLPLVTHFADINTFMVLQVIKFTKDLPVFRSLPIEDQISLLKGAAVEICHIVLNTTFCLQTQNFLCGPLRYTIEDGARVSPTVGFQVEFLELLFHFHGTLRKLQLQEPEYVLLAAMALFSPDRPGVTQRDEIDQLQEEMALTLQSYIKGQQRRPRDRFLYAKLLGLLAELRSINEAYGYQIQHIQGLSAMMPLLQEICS

`C=CC(=O)OCCCC`: in assay [1], the Potency result is “inactive”.
Turning to `O=[N+]([O-])c1c(Cl)c(Cl)cc(Cl)c1Cl`, the Potency result in [2], in assay [4], in assay [7], in assay [8], in assay [9] and in [10] was “inactive” each time. Further, the Potency result in [12] and in assay [16] was “inactive” each time. Besides, the max response in [3] is 0.554% (inactive). In addition, the molecule was called inactive in assay [5], in assay [11] and in assay [13]. The values for the Potency in assay [6], in [14] and in [15] were 49 µM (active), 71 µM (active) and 4.8 µM (active), respectively.
Take `OCC(c1ccc(Cl)cc1)c1ccc(Cl)cc1`: the Potency result in assay [1], in [17], in assay [7], in assay [9] and in [10] was “inactive” throughout. For the same molecule, the Potency in assay [3] is 38.9 µM (active); in assay [18], 43.6 µM (active); in assay [6] it was 24.5 µM (active); in assay [8] it was 49 µM (active); in [12], 24.3 µM (active); in assay [14], 0.0894 µM (active). Moreover, the Potency in [15] was 35.6 µM (active); in assay [16], 43.6 µM (active). For the same molecule, the molecule was classed as inactive in [5], in assay [11], in assay [13] and in assay [19].
In the case of `O=[N+]([O-])c1cc(C(F)(F)F)ccc1Cl`, the Potency result in assay [1] is “inactive”.
`O=C(c1ccccc1)C(Cl)Cl`: the Potency result in assay [17], in [2], in [18], in assay [4], in assay [6] and in assay [7] was “inactive” in each case. Besides, the Potency result in assay [8], in assay [9], in [10] and in [14] was “inactive” in each case. Besides, the Potency in [3] is 38.9 µM (active); in assay [12], 30.6 µM (active); in [15], 31.7 µM (active). Further, in assay [5], the molecule was classed as inactive.
Consider `Nc1ccc([N+](=O)[O-])cc1`, for which the Potency result in assay [20], in [17], in assay [2], in assay [4] and in [7] was “inactive” throughout. The Potency in assay [3] was 38.9 µM (active); in [8] it was 43.6 µM (active); in assay [12], 27.3 µM (active); in [14], 3.56 µM (active); in assay [15] it was 39.9 µM (active). Moreover, the result in assay [5], in [11], in assay [13] and in [19] was inactive.
As to `CC1COC(Cn2cncn2)(c2ccc(Oc3ccc(Cl)cc3)cc2Cl)O1` (stereo not drawn), the Potency result in [17], in assay [18], in assay [6], in [8] and in [9] was “inactive” each time. Moreover, the Potency in assay [3] is 17.4 µM (active); in assay [12], 3.44 µM (active); in assay [14], 0.0502 µM (active); in [15], 25.2 µM (active); in [16] it was 21.9 µM (active). The outcome in [5], in assay [11], in assay [13] and in assay [19] was inactive.
Take `CC(C)(C)c1cc(C(C)(C)C)c(O)c(C(C)(C)C)c1`: in assay [1], the Potency is 15.5 µM (active).
Turning to `CN1CSC(=S)N(C)C1`, the Potency was 3.84 µM (active) and 7.67 µM (active) in assay [20]; 12.3 µM (active) in [2]; 13.7 µM (active) and 21.8 µM (active) in assay [3]; 15.4 µM (active) in assay [4]; 17.1 µM (active) in [9]; 342 nM (active) and 1.08 µM (active) in [12]. Also, the Potency is 35.4 µM (active) and 17.8 µM (active) in [14]; “inactive and 39.8 µM (active)” in [15]. Also, the Potency entry in assay [17], in assay [18], in [6], in assay [7], in assay [8] and in [16] was “inactive” throughout. Further, the result in assay [5], in [11], in [13] and in [19] was inactive.
As for `Cc1ccc(N(SC(F)(Cl)Cl)S(=O)(=O)N(C)C)cc1`, the Potency in assay [20] was 27.3 µM (active); in assay [2] it was 9.77 µM (active); in assay [3] it was 5.49 µM (active); in assay [18] it was 17.4 µM (active); in assay [4], 9.77 µM (active); in assay [6], 24.5 µM (active). The Potency in assay [12] is 2.73 µM (active); in [14] it was 10 µM (active); in assay [15] it was 22.4 µM (active); in assay [16], 21.9 µM (active). For the same molecule, the Potency result in assay [17], in assay [7], in [8] and in assay [9] was “inactive” throughout. Further, the outcome in assay [5], in assay [13] and in [19] was inactive.
With `COCCOC(=O)c1ccccc1C(=O)OCCOC`, in [1], the Potency entry was “inactive”.

(Values after PubChem BioAssay (Tox21).)
